Source: PubChem BioAssay (Tox21)
Results filed as inconclusive are left out. Entries that show only a call come without a potency. Some compounds were tested as several samples or in several runs, with calls that do not always agree. Activity calls are given as the source filed them. Unless noted, calls follow the shape of the full dose curve.

Legend:
[1] = Nuclear factor erythroid 2-related factor 2/antioxidant responsive element (Nrf2/ARE) small molecule agonists: qHTS cell viability counter screen in human keratinocytes (AID 1919968; active = well fitted curve in the direction sought with a large enough effect in the repeat runs; an effect the other way counts as inactive or inconclusive; also: nearly all actives have a fitted effect of over 55% in size)
How it was run: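 Parallel cytotoxicity read: KeratinoSens HaCaT cells, compound treatment 23 h, viability by CellTiter-Fluor fluorescence 1 h post-reagent.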

[2] = Nuclear factor erythroid 2-related factor 2/antioxidant responsive element (Nrf2/ARE) small molecule agonists: luciferase reporter gene qHTS assay in human keratinocytes (AID 1919969); also: nearly all actives have a fitted effect of over 35% in size; also: potency is read from the fitted curve at half-maximal effect
[3] = molecular target: Gonadotropin-releasing hormone receptor (Homo sapiens) (UniProt P30968); test: Human gonadotropin-releasing hormone receptor (GnRHR) small molecule agonists, calcium flux assay in GnRHR-HEK293 cells (AID 1920063); also: nearly all actives have a fitted effect of over 35% in size
Sequence of Gonadotropin-releasing hormone receptor (Homo sapiens) (P30968 whole entry, looked up): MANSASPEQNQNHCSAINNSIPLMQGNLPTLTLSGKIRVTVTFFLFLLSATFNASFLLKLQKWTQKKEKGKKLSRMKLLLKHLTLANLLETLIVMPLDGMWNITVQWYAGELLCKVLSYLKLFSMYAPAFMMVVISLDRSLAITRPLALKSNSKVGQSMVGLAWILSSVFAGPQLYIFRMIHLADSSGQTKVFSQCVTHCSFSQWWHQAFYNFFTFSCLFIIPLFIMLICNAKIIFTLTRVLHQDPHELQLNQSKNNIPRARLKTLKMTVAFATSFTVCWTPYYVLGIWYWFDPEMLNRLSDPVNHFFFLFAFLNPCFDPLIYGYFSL
How it was run: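 Calcium flux, agonist mode, human GnRHR stably integrated in HEK293; dye 1 h at 37 C before compound; Ex/Em=480/540 kinetic read, 3 min; 15 concentrations, triplicate.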

[4] = molecular target: KiSS-1 receptor (Homo sapiens) (UniProt Q969F8); test: Human kisspeptin (KISS1R) small molecule agonists, calcium flux assay in KISS1R-HEK293 cells (AID 1920064; active = well fitted curve in the direction sought with a large enough effect in the repeat runs; an effect the other way counts as inactive or inconclusive)
Sequence of KiSS-1 receptor (Homo sapiens) (Q969F8 whole entry, looked up): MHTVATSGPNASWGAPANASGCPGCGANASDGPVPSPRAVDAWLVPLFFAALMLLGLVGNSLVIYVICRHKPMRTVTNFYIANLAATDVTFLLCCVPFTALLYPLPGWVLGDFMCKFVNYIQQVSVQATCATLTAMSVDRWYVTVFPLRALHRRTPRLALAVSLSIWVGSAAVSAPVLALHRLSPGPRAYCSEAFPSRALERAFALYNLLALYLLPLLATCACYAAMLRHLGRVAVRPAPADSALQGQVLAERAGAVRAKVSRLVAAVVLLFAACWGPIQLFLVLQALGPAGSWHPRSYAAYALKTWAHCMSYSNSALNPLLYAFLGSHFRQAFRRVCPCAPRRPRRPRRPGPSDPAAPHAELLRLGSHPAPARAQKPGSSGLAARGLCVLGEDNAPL
How it was run: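 Triplicate 15-concentration series were applied to dye-loaded human KISS1R HEK293 cells, and agonist-evoked calcium fluorescence was captured for 3 min.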

[5] = G protein-coupled receptor (GPCR) small molecule agonists, calcium flux assay: HEK293 wild type cell line counter screen (AID 1920065)
How it was run: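 Non-specific calcium responders were flagged by adding DMSO-dissolved compounds to dye-loaded cells and reading 480/540 nm fluorescence each second for 3 min; ATP served as positive control.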

[6] = p53 small molecule agonists, cell-based qHTS assay with human liver microsomes (AID 1963577)
How it was run: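 Compounds act here after metabolic activation: human liver microsomes and NADPH, both at 0.5 mg/mL final, were co-added to p53RE-bla cells. Incubation ran 16 h at 37 C, followed by LiveBLAzer detection.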

[7] = p53 small molecule agonists, cell-based qHTS assay with rat liver microsomes (AID 1963578)
How it was run: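 Read-out is beta-lactamase reporter fluorescence (LiveBLAzer, 2 h, room temperature, dark) in p53RE-bla cells treated 16 h at 37 C with compound, rat liver microsomes and NADPH, both 0.5 mg/mL final.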

[8] = p53 small molecule agonists, cell-based qHTS assay with human liver microsomes: qHTS cell viability counter screen (AID 1963579); also: nearly all actives have a fitted effect of over 45% in size
How it was run: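 Cells carrying the p53 response-element beta-lactamase reporter are treated for 16 h at 37 C with test compounds in the presence of human liver microsomes and NADPH (both 0.5 mg/mL final); ATP-based CellTiter-Glo luminescence then reports viability.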

[9] = p53 small molecule agonists, cell-based qHTS assay with rat liver microsomes: qHTS cell viability counter screen (AID 1963580); also: nearly all actives have a fitted effect of over 45% in size
How it was run: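 After the beta-lactamase ratio was read, CellTiter-Glo was added to the same wells and luminescence measured at 30 min; cells had been treated 16 h at 37 C with compounds, rat liver microsomes and NADPH (0.5 mg/mL final each).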

[10] = p53 small molecule agonists, cell-based qHTS assay: qHTS cell viability counter screen (AID 1963581); also: nearly all actives have a fitted effect of over 45% in size
How it was run: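 Multiplexed with the reporter read, a CellTiter-Glo step (30 min, room temperature) gauges ATP-based viability of HCT-116 p53RE-bla cells after 16 h compound incubation at 37 C.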

[11] = p53 small molecule agonists, cell-based qHTS assay (AID 1963582; active = well fitted activation curve with a large enough effect in the signal ratio in the repeat runs, not every such curve was filed as active; the % refers to the signal ratio)
How it was run: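 Beta-lactamase reporter cells (p53RE-bla) treated with compounds for 16 h at 37 C; FRET substrate, 2 h, room temperature; fluorescence intensity.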

[12] = molecular target: 5-hydroxytryptamine receptor 2A (Homo sapiens) (UniProt P28223); test: 5-hydroxytryptamine receptor 2A (HTR2A) small molecule antagonists, cell-based qHTS assay (AID 1963586); also: nearly all actives have a fitted effect of over 45% in size
Sequence of 5-hydroxytryptamine receptor 2A (Homo sapiens) (P28223 whole entry, looked up): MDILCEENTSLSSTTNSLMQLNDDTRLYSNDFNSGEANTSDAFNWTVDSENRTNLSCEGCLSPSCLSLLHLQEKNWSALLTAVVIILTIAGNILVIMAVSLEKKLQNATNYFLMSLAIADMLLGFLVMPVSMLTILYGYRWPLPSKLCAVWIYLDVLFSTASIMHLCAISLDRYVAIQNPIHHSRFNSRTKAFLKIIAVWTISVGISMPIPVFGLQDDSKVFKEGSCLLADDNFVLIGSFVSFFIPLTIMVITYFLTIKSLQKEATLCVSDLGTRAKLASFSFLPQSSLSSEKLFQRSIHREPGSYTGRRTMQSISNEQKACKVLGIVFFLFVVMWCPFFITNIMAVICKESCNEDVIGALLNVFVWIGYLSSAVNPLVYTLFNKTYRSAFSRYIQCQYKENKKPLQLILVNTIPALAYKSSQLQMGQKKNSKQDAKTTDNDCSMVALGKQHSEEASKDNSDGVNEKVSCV
How it was run: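 CHO cells stably expressing human HTR2A were plated for 18 h at 37 C, then loaded with calcium dye for 1 h. Compounds were preincubated 5 min at room temperature before DOI (4 nM solution) was added. Kinetic fluorescence was read for 3 min.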

[13] = molecular target: 5-hydroxytryptamine receptor 2A (Homo sapiens) (UniProt P28223); test: 5-hydroxytryptamine receptor 2A (HTR2A) small molecule agonists, cell-based qHTS assay (AID 1963587); also: nearly all actives have a fitted effect of over 30% in size
How it was run: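 CHO cells stably expressing human HTR2A, plated 18 h, loaded with calcium dye 1 h at 37 C. Agonist mode: compounds added and intracellular calcium fluorescence recorded kinetically for 2 min at 1 sec intervals.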

[14] = molecular target: Muscarinic acetylcholine receptor M1 (Homo sapiens) (UniProt P11229); test: Cholinergic receptor muscarinic 1 (CHRM1) small molecule antagonists, cell-based qHTS assay (AID 1963588); also: nearly all actives have a fitted effect of over 40% in size
Sequence of Muscarinic acetylcholine receptor M1 (Homo sapiens) (P11229 whole entry, looked up): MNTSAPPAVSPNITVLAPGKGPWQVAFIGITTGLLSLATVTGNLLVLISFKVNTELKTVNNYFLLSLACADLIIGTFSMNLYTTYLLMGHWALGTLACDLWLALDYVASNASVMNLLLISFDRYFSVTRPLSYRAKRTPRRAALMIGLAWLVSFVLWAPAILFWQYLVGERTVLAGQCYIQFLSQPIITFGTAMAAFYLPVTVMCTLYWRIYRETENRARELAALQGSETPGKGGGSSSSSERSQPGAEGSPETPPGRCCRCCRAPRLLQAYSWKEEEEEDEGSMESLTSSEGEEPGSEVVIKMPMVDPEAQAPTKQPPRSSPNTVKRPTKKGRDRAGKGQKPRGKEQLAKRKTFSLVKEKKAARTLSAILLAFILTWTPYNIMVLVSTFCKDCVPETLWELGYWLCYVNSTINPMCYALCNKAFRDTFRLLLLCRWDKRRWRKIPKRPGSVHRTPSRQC
How it was run: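 Compounds were tested at 15 concentrations in three independent runs. Dye-loaded CHRM1-CHO cells were exposed 5 min at room temperature before stimulation by acetylcholine added at 50nM. Intracellular calcium was read kinetically on FDSS for 3 min.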

[15] = molecular target: Muscarinic acetylcholine receptor M1 (Homo sapiens) (UniProt P11229); test: Cholinergic receptor muscarinic 1 (CHRM1) small molecule agonists, cell-based qHTS assay (AID 1963589); also: nearly all actives have a fitted effect of over 35% in size
How it was run: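 qHTS, 15-point titration, 3 independent runs: compounds pin-transferred onto dye-loaded CHRM1-CHO cells (human M1), calcium fluorescence followed every second to detect agonism.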

[16] = cAMP Responsive Elements (CRE) small molecule agonists, cell-based qHTS assay (AID 1963590)
How it was run: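 Quantitative HTS for CRE agonists: HEK 293T CRE-bla cells, overnight plating, 3 h compound incubation at 37 C/5% CO2, then 2 h room-temperature LiveBLAzer B/G FRET substrate loading.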

[17] = molecular target: Beta-2 adrenergic receptor (Homo sapiens) (UniProt P07550); test: Adrenergic beta2 receptor (ADRB2) small molecule antagonists, cell-based qHTS assay (AID 1963592); also: series mostly up to about 92 µM; nearly all actives have a fitted effect of over 50% in size
Sequence of Beta-2 adrenergic receptor (Homo sapiens) (P07550 whole entry, looked up): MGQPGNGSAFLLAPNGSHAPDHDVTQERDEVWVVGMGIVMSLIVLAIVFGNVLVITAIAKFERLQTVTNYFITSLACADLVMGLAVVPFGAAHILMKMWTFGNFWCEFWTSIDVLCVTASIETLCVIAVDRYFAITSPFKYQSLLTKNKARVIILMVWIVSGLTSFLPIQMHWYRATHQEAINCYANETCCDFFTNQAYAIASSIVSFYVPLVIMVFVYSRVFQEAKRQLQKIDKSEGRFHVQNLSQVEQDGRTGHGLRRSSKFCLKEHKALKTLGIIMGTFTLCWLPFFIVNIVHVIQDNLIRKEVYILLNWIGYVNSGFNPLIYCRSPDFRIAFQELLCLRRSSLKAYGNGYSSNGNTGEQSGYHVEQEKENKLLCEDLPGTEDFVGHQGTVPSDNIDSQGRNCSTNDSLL
How it was run: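 Assay format: CHO-ADRB2 cells, 18-20hr seeding at 37C/5% CO2, then compound plus 1nM isoproterenol agonist mix for 0.5hr RT. Homogeneous time-resolved fluorescence cAMP detection after 1hr, expressed as 665/615 nm ratio.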

[18] = molecular target: D(2) dopamine receptor (Homo sapiens) (UniProt P14416); test: Dopamine D2 receptor (DRD2) small molecule agonists, cell-based qHTS assay (AID 1963594); also: nearly all actives have a fitted effect of over 35% in size
Sequence of D(2) dopamine receptor (Homo sapiens) (P14416 whole entry, looked up): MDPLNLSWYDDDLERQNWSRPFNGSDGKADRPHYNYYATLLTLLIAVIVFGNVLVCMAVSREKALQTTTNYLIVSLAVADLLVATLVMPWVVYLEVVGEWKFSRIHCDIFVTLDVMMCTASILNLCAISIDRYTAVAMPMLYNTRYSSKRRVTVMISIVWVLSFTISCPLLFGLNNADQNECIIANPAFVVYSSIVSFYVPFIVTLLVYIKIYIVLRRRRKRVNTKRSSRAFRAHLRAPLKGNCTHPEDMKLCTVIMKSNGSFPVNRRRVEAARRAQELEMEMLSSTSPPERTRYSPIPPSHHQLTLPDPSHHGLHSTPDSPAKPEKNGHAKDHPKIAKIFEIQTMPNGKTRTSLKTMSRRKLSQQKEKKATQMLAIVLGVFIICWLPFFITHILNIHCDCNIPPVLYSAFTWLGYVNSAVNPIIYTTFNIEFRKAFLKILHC
How it was run: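 HEK293 cells stably expressing human DRD2, pre-treated with PDE inhibitor Ro20-1724 (0.1 mM final) and compound 10 min at room temperature, then stimulated with NKH477 (200nM […]) for 30 min. cAMP read by HTRF (665/620 nm).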

[19] = molecular target: D(2) dopamine receptor (Homo sapiens) (UniProt P14416); test: Dopamine D2 receptor (DRD2) small molecule antagonists, cell-based qHTS assay (AID 1963595; active = well fitted inhibition curve with a large enough effect in the signal ratio in the repeat runs, with a control signal flat; the % refers to the signal ratio)
How it was run: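 Human DRD2 antagonist qHTS measuring cAMP by HTRF. The cells are exposed to compound for 10 min, then to NKH477 (200 nM) and quinpirole (12 nM) for 30 min at RT, with Ro20-1724 (0.1 mM) present throughout.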

[20] = cAMP Responsive Elements (CRE) small molecule antagonists, cell-based qHTS assay (AID 1963591; active = well fitted inhibition curve with a large enough effect in the signal ratio in the repeat runs, not every such curve was filed as active; the % refers to the signal ratio)
How it was run: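 Fluorescence intensity from cleaved LiveBLAzer B/G substrate (2 h, room temperature) quantified CRE-bla activity in HEK 293T cells exposed 3 h to compound with 0.25 uM final NKH477.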

Compound | Potency [1] | Potency [2] | Potency [3] | Potency [4] | Potency [5] | Potency [6] | Potency [7] | Potency [8] | Potency [9] | Potency [10] | Potency [11] | Potency [12] | Potency [13] | Potency [14] | Potency [15] | Potency [16] | Potency [17] | Potency [18] | Potency [19] | Potency [20]
CC(C)(C)OOC(C)(C)C | inactive | inactive | inactive | inactive | inactive | inactive | inactive | inactive | inactive | inactive | inactive | inactive | inactive | inactive | inactive | inactive | inactive | inactive | inactive | 
COc1ccc2c3c1O[C@H]1[C@@H](O)C=C[C@H]4[C@@H](C2)N(C)CC[C@@]341 | inactive | 23.9 µM (active) and inactive | inactive | inactive | inactive | inactive | inactive | inactive | inactive | inactive | inactive | inactive | inactive | inactive | inactive | inactive | inactive | inactive | inactive | 
CC(C)(O)C(Cl)(Cl)Cl | inactive | inactive | inactive | inactive | inactive | inactive | inactive | inactive | inactive | inactive | inactive | inactive | inactive | inactive | inactive | inactive |  | inactive |  | inactive
S=C=S | inactive | inactive | inactive | inactive | inactive | inactive | inactive | inactive | inactive | inactive | inactive | inactive | inactive | inactive | inactive | inactive | inactive | inactive | inactive | 
c1ccc(OP(Oc2ccccc2)Oc2ccccc2)cc1 | inactive | inactive | inactive | inactive | inactive | inactive | inactive | inactive | inactive | inactive | inactive | inactive | inactive | inactive | inactive | inactive | inactive | inactive | inactive | 
CCC(C)Cl (stereo unspecified) | inactive | inactive | inactive | inactive | inactive | inactive | inactive | inactive | inactive | inactive | inactive | inactive | inactive | inactive | inactive | inactive | inactive | inactive | inactive | inactive
C=Cc1cccc(CCl)c1 | inactive | inactive | inactive | inactive | inactive | inactive | inactive | inactive | inactive | inactive | inactive | inactive | inactive | inactive | inactive | inactive | inactive | inactive | inactive | 
CCOP(=O)(OCC)OP(=O)(OCC)OCC | inactive | inactive | inactive | inactive | inactive | inactive | inactive | inactive | inactive | inactive | inactive | inactive | inactive | inactive | inactive | inactive | inactive |  | inactive | 
